The values below come from the supplement of paper PMC13380429.

Structures are written as SMILES. Unmarked numbers belong to inactive results.

The subject of this assay is Vero E6 infected with SARS-CoV-2. In words: inhibition of SARS-CoV-2 cytopathic effect; higher = more antiviral protection, active = above 15. As to conditions: 48 h. Background: Damage to the host cells serves as the signal in cytopathic effect assays.

As for `N#C/C(=C\c1ccc(O)c(O)c1)C(=O)NCCCc1ccccc1`, the “inhibition of SARS-CoV-2 cytopathic effect” value (“inhibition” for short) was -2.32% (1 nM); -2.1% (8.33 nM); -0.73% (100 nM); 0.57% (833.33 nM); 0.75% (10000 nM).

As to `CN1[C@@H]2CC[C@H]1C[C@@H](OC(=O)c1c[nH]c3ccccc13)C2` [tropisetron], the “inhibition” value was -1.26% (1 nM); -1.1% (8.33 nM); 1.21% (100 nM); 1.27% (833.33 nM); -1.17% (10000 nM).

For the molecule `c1ccc2cc(C3=NCCN3)ncc2c1`, the “inhibition” value reads like this: (1 nM) 1.6%; (8.33 nM) 1.22%; (100 nM) 2.06%; (833.33 nM) -0.28%; (10000 nM) 1.35%.

As for `COc1cc2c(cc1OC)CN(C(=O)[C@@H](NCc1ccncc1)C(C)(C)C)CC2`, the “inhibition” value was 2.06% (1 nM); 3.28% (8.33 nM); 2.93% (100 nM); 1.04% (833.33 nM); 1.19% (10000 nM).

Consider `CC1=CC(=C(c2ccc(N)cc2)c2ccc(N)cc2)C=CC1=N` [basic-fuchsin], for which the “inhibition” value is 0.76% (1 nM); 0.35% (8.33 nM); 1.45% (100 nM); -0.79% (833.33 nM); -17.1% (10000 nM).

For the molecule `Cc1cc(C(N)=O)ccc1-n1c(CCC(=O)O)ccc1-c1ccc(-n2ccnc2)cc1`, the “inhibition” value was -3.46% (1 nM); 2.86% (8.33 nM); 2.45% (100 nM); -1.56% (833.33 nM); -2.98% (10000 nM).

Turning to `C[C@@H]1O[C@@H](O[C@@H]2[C@@H](O)[C@H](OCCc3ccc(O)c(O)c3)O[C@H](CO)[C@H]2OC(=O)/C=C/c2ccc(O)c(O)c2)[C@H](O)[C@H](O)[C@H]1O` [verbascoside], the “inhibition” value is -0.06% (1 nM); -0.95% (8.33 nM); 0.7% (100 nM); -1.19% (833.33 nM); -1.48% (10000 nM).

`Cc1ccc2c(c1)=C(c1ccccc1)C(C1=NN(C(=O)CCC(=O)O)C(c3ccc(Br)cc3)C1)C(=O)N=2` (stereo not given): the “inhibition” value was -0.42% (1 nM); -0.1% (8.33 nM); 2.84% (100 nM); 3.61% (833.33 nM); 0.79% (10000 nM).

Turning to `Cc1c(C)c2c(c(C)c1O)CCC(C)(C(=O)O)O2` (stereo not given) [trolox], the “inhibition” value is 4.59% (1 nM); 3.64% (8.33 nM); 1.16% (100 nM); 6.02% (833.33 nM); 2.14% (10000 nM).

Consider `C[C@]12CCC(=O)C[C@@H]1CC[C@@H]1[C@@H]2CC[C@]2(C)C=CC[C@@H]12` [androstenone], for which the “inhibition” value is, setting by setting: (1 nM) -0.13%; (8.33 nM) -0.62%; (100 nM) -1.17%; (833.33 nM) 0.87%; (10000 nM) -0.03%.

On to `Cc1cc(Cl)ccc1OCCCC(=O)NO` [droxinostat], for which the “inhibition” value (1 nM) was 4.45%; the “inhibition” value (8.33 nM) is 1.04%; the “inhibition” value (100 nM) was 1.23%; the “inhibition” value (833.33 nM) is 1.7%; the “inhibition” value (10000 nM) was -3.27%.

As for `C#CCN(C)Cc1ccccc1` [pargyline], the “inhibition” value is 0% (1 nM); 0.65% (8.33 nM); -1.02% (100 nM); -1.01% (833.33 nM); 2.9% (10000 nM).

`CNC(=O)c1cc(Oc2ccc(NC(=O)Nc3cc(C(C)(C)C)nn3-c3ccc4ncccc4c3)c(F)c2)ccn1` [rebastinib]: the “inhibition” value is, setting by setting: (1 nM) -1.46%; (8.33 nM) 0.18%; (100 nM) 1.77%; (833.33 nM) 5.75%; (10000 nM) 8.96%.

Consider `Clc1ccccc1CNC[C@H]1CC[C@H](CNCc2ccccc2Cl)CC1`, for which the “inhibition” value (1 nM) is -1.74%; the “inhibition” value (8.33 nM) is -2.28%; the “inhibition” value (100 nM) was -1.13%; the “inhibition” value (833.33 nM) was -3.17%; the “inhibition” value (10000 nM) is 16.4% (active).

Take `CNC(=N)NCCC[C@H](N)C(=O)O` [targinine]: the “inhibition” value (1 nM) was -1.27%; the “inhibition” value (8.33 nM) is 4.65%; the “inhibition” value (100 nM) is 8.19%; the “inhibition” value (833.33 nM) was 0.16%; the “inhibition” value (10000 nM) is 3.97%.

Take `C[C@@H](O[C@H]1OCCN(Cc2nn[nH]c2CN(C)C)[C@H]1c1ccc(F)cc1)c1cc(C(F)(F)F)cc(C(F)(F)F)c1`: the “inhibition” value was -0.75% (1 nM); -1.76% (8.33 nM); -0.97% (100 nM); -4.49% (833.33 nM); 7.29% (10000 nM).

Turning to `COCCOCCOc1ccc(C2=N[C@@](C)(C(=O)O)CS2)c(O)c1`, the “inhibition” value (1 nM) was -1.16%; the “inhibition” value (8.33 nM) is 1.76%; the “inhibition” value (100 nM) is 1.19%; the “inhibition” value (833.33 nM) was 1.75%; the “inhibition” value (10000 nM) was 2.16%.

With `O=C(O)c1ccccc1Nc1cc(Cl)ccc1C(=O)O` [lobenzarit], the “inhibition” value was 0.49% (1 nM); -0.08% (8.33 nM); 0.37% (100 nM); 2.27% (833.33 nM); -3.63% (10000 nM).

Turning to `C[C@H]1O[C@@H](Oc2c(-c3cc(O)c(O)c(O)c3)oc3cc(O)cc(O)c3c2=O)[C@@H](O)[C@@H](O)[C@@H]1O` [myricitrin], the “inhibition” value reads like this: (1 nM) 0.43%; (8.33 nM) -0.53%; (100 nM) 0.85%; (833.33 nM) -1.02%; (10000 nM) -1.34%.
